Compound activity deposited in PubChem BioAssay by National Center for Advancing Translational Sciences (NCATS).
PTHR1 ag: PTHR1 (human) receptor agonism | AID 743266 | HEK293 GP2 PTHR1 cells, GloSensor cAMP luminescence, 1 h | Potency, µM (highest dose often 115 µM), hits mostly activators | hit rate 0.075% among 410,000 | Q03431; further: nearly all actives have a fitted effect of over 55% in size
Target sequence (Q03431 whole entry, looked up): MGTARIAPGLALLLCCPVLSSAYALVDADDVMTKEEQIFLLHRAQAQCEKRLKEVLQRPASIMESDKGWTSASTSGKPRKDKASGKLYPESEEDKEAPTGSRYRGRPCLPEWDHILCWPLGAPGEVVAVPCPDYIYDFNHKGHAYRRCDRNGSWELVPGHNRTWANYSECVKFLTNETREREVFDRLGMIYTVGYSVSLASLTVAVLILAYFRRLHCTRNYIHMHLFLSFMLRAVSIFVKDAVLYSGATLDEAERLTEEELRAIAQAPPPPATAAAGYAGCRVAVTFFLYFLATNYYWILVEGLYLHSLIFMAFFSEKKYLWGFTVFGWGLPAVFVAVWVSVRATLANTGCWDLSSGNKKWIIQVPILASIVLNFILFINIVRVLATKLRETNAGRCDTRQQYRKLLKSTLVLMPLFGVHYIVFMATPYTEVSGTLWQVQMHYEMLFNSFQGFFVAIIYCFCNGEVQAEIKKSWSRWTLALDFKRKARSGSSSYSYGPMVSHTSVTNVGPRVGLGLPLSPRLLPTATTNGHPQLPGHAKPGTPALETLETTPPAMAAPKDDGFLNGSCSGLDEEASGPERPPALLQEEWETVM
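HEK-293-derived GP2 cells expressing PTHR1 and a GloSensor cAMP reporter, 3,000/well, plated overnight, given luciferin plus IBMX (each 0.5 mM as added) for 1 h at 37 °C, then compound for 1 h at 37 °C. Luminescence was read after 15 min at room temperature.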
TCR act: activators of T cell receptors | 330,000 tested, under 10 active | Potency, µM (top dose mostly 9.22 µM), usual class: activators | primary human leukocytes, anti-CD3, IL-2 HTRF, 48 h | AID 504894
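Primary human leukocytes were stimulated with a-CD3 beads plus compounds for 48 hr without co-stimulation; secreted IL-2 was quantified by HTRF using a-IL-2-K (europium cryptate) and a-IL-2-d2, excited at 320nm with acceptor emission read at 665nm.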
Chronic BCR inh: blocks chronic active B-cell receptor signaling. ABC-DLBCL IkBa-CBG/CBR reporter, luminescence ratio, 4 h. Potency, µM (titrated, usually from 46.1 µM), hits mostly inhibitors. hit rate 0.05% among 340,000; active means well fitted inhibition curve with a large enough effect in the signal ratio, with a control signal flat, not every such curve was filed as active; inconclusive means small, poorly fitted or top-dose-only effect, or effect the other way, or a change in a side signal; the % refers to the signal ratio
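Concentration-response series (up to 46 uM) were applied to TMD8 dual-reporter cells for 4 h at 37C with doxycycline. Green/red ratio, after filter-overlap correction, defined %Activity; red signal alone was normalised to basal cells and zero luminescence.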
Mito fusion yeast: blocks mitochondrial division or promotes mitochondrial fusion; S. cerevisiae fusion-defective mutant growth rescue, CellTiterGlo 48 h; hit rate 0.23% among 320,000; Potency, µM (series often up to 46.1 µM), usual class: activators; further: nearly all actives have a fitted effect of over 45% in size
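Compounds are tested for their ability to restore growth of mitochondrial fusion-defective yeast strains at non-permissive 37C in YPEG medium over 48 hours. Viability is quantified by luciferase luminescence.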
BRCA1 expr act: activators of BRCA1 expression; MCF7-BRCA1-FFLuc reporter, luminescence, 48 h; response scale: scaled: vehicle 0%, 10 µM genistein 100%; Potency, µM (titrated, usually from 46.1 µM), usual class: activators; AID 624202; hit rate 1.1% among 380,000; further: nearly all actives have a fitted effect of over 80% in size
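Luminescence from a BRCA1-driven firefly luciferase in MCF7 cells was read after 48 h compound exposure at 37 C. Data normalized against DMSO and a 10microM genistein activation control, then curve-fitted across the titration.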
IL2 activator: activators of IL-2. IL-2 activation reporter assay, cell-based qHTS; stimulated with anti-CD3/CD4/CD28 beads; in transgenic mouse T cells. activation, % (series mostly up to about 46 µM). hit rate 0.065% among 360,000. AID 652025; in the data active means activation above about 50%; inconclusive means mostly about 30% to 49%
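Using fluorescent plate cytometry, EGFP and DsRed are detected in transgenic mouse T cells stimulated 18 h at 37 degrees C with antibody-coated beads after 60 min compound pretreatment.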
Hits are given with their value; i = inactive; ? = inconclusive; nt = not tested or not shown; ! = not confirmed by another sample; [ ] = dose if it differs, or a comment. Most compounds without a hit are left out; they make up all but 1.3% or so of the library. Unless noted, the call rests on the fitted dose curve; in most records, active means well fitted curve in the direction sought with a large enough effect; inconclusive means small, poorly fitted or top-dose-only effect, or another doubt; inactive means no such curve, though single readings can be large; an effect the other way counts as inactive or inconclusive.

SMILES	PTHR1 ag	TCR act	Chronic BCR inh	Mito fusion yeast	BRCA1 expr act	IL2 activator
Cc1ccc2c(=O)cc(C(=O)NCc3ccccc3)oc2c1C	i	i	i	13µM	i	i
CC(C)NC(=O)c1cc(-c2ccc(Br)cc2)on1	i	nt	?	i	?	i
CC(=O)Nc1ccc(NC(=O)/C=C/c2ccc(Cl)cc2)cc1	i	nt	?	i	i	i
Cc1ccc(NC(=O)CSc2nc3cc(C(=O)NCC4CCCO4)ccc3c(=O)n2CC2CCCO2)cc1 (stereo not drawn)	i	nt	nt	nt	i	i
Cc1ccc(/C(N)=N/OC(=O)CSc2ccccc2)cc1	i	i	?	i	7.9µM	i
O=C1NC(=S)NC1=Cc1ccccc1O	i	i	nt	nt	i	i
CC(C)(C)n1cnc2cc(NCc3cccs3)ccc21	i	i	?	i	i	i
O=C(Nc1ccc(O)cc1)c1ccc(NC(=O)c2cccs2)cc1	i	i	i	i	4µM	i
O=C(CCNC(=O)c1ccco1)NCc1ccc(C(=O)O)cc1	i	i	i	nt	i	i
Nc1c(Cl)cc(/C=C2\C=Cc3ccccc32)cc1Cl	nt	nt	nt	nt	i	nt
COc1ccc(OCc2cc(C(=O)N3CCSCC3)no2)c(Cl)c1	i	i	i	i	11.2µM	i
CCOc1ccc(-c2nc(CSc3nnc(N)s3)cs2)cc1OC	i	i	?	i	i	i
Cc1cc(C)c(Cn2c(=O)n(CCC(=O)NCc3ccc4c(c3)OCO4)c(=O)c3ccccc32)c(C)c1	i	nt	nt	nt	i	nt
Fc1ccccc1CSc1nnc(-c2ccccc2)o1	i	i	i	i	4µM	i
Cn1c(CNC(=O)C(Cc2ccccc2)NC(=O)c2cccc(F)c2)cc(=O)n(C)c1=O (stereo not drawn)	i	i	i	i	i	i
CC(C)(C)C(=O)C(Cc1ccccc1Cl)n1cncn1 (stereo not drawn)	i	i	?	i	i	i
O=C(/C=C/c1ccc(O)c(O)c1)OCCc1ccccc1	i	i	nt	2.6µM	i	i
COc1ccc(C2CC2/C(=N/O)c2ccccn2)cc1 (stereo not drawn)	i	i	i	i	i	i
CC1CCN(c2ccc(C(=O)NCc3cccs3)cn2)CC1	i	i	?	i	14.1µM	i
Cc1cccc(NC(=O)c2cnn3ccccc23)c1C	i	i	i	i	12.6µM	i
N#Cc1ccc(OCC(O)CN2CCC(C(O)(c3ccccc3)c3ccccc3)CC2)cc1 (stereo not drawn)	i	i	i	i	i	i
Cc1ccc(NC(=O)C2CCN(S(C)(=O)=O)CC2)cc1	i	i	i	i	i	i
COc1ccc2c(n1)Sc1nc3ccccc3nc1N2	i	i	i	i	i	259.7
Cc1ccc(C)c(CSc2nnc(-c3cccnc3)o2)c1	i	nt	?	?	i	i
COc1ccc2c(c1)sc1ncc(C(=O)NCc3ccc(Cl)cc3)c(=O)n12	i	nt	nt	nt	nt	nt
SMILES	PTHR1 ag	TCR act	Chronic BCR inh	Mito fusion yeast	BRCA1 expr act	IL2 activator
O=C(Nc1ccc(CN2CCOCC2)cc1)c1ccc(Br)cc1	i	i	i	i	?	i
O=C(Nc1ccon1)c1cc2c(s1)CCCC2	i	i	?	i	?	i
Cc1cc(C)c(S(=O)(=O)N2CCN(Cc3ccc4c(c3)OCO4)CC2)cc1C	i	nt	nt	nt	nt	nt
Cc1ccccc1N1CCN(Cc2c[nH]c3ccccc23)CC1	4µM	i	i	i	i	i
COc1cc(/C=C/C(=O)OCC(=O)N2CCN(S(=O)(=O)c3ccc(C)cc3C)CC2)cc(Cl)c1OC	i	i	?	i	i	i
COc1ccc(N2CCN(C(c3cccs3)c3nnnn3C3CCCC3)CC2)cc1 (stereo not drawn)	i	i	i	11.2µM	i	i
COc1ccc(NC(=S)Nc2ncccc2C)cc1OC	i	i	?	i	7.9µM	i
O=C(CC1CCCC1)Nc1ccc2c(c1)CCC2	i	i	?	i	10µM	i
CCCNC(=O)c1cc(-c2ccc(Br)cc2)on1	i	i	i	i	1.8µM	i
c1ccc(CCNc2nc3ccccc3s2)cc1	i	i	?	i	11µM	i
O=C(Nc1ccc2ncccc2c1)c1cc(Cl)ccc1Cl	i	i	?	i	7.9µM	i
O=C1NC(=O)C(=CC=Cc2ccccc2)S1	i	nt	nt	nt	10µM	i
O=C(CSc1nnc(-c2cccs2)o1)c1cccs1	i	i	?	i	i	i
CC1(C)C2CCC1(C)C(NC(=O)COC(=O)c1ccc(S(C)(=O)=O)c([N+](=O)[O-])c1)C2 (stereo not drawn)	nt	nt	nt	nt	i	nt
Cc1cc(SCC(=O)c2ccccc2)nc(C)n1	i	i	?	i	10µM	i
CC(c1ccccc1)n1c(-c2cccs2)nc2c(c(=O)c3ccccc3n2C)c1=O (stereo not drawn)	i	i	?	22.4µM	i	i
CN(C)c1ccc(/C=N/NC(=O)c2ccnn2C)cc1	i	i	?	i	12.6µM	i
Cc1ccc(C(=O)Nc2ccc3ncccc3c2)cc1	i	i	?	i	?	i
COc1ccc(-c2nn(-c3ccccc3)cc2C2NC(=O)NC(C)=C2C(=O)OC(C)C)cc1Cl (stereo not drawn)	i	nt	nt	nt	i	nt
c1ccc2oc(NC3=NCN(C4CCCCC4)CN3)nc2c1	i	i	i	i	2.82µM	i
COc1ccc(CNc2nc3ccccc3s2)cc1OC	i	i	?	i	i	i
CCOC(=O)c1cc2c(nc1NC(=S)NCc1ccccc1)CCCC2	i	i	i	i	4.47µM	i
Cc1ccc(Cl)c(Nc2ccccc2C(=O)O)c1Cl	i	i	i	5.2µM!	i	i
O=C(Nc1ccc2c(c1)CCC2)c1c(F)cccc1Cl	i	i	i	i	5.01µM	i
O=C(CSc1nc2ccccc2n1-c1ccccc1)Nc1ncc(Cl)cc1Cl	i	i	?	20µM	i	i
SMILES	PTHR1 ag	TCR act	Chronic BCR inh	Mito fusion yeast	BRCA1 expr act	IL2 activator
Cc1ccnc2ccc(SC(F)(F)F)cc12	i	i	i	i	i	i
Cn1cc(CCCC(=O)NCc2ccccc2)c2ccccc21	i	i	i	i	i	i
CN1CCc2cc(O)c(O)cc2C(c2ccccc2)C1 (stereo not drawn)	i	i	i	?	i	i
C/C(=N\NC(=O)c1ccc(O)cc1)c1ccc(NC(=O)Cc2ccccc2)cc1	i	i	?	i	8.91µM	i
CC(C)C(=O)Nc1ccccc1C(=O)OCC(=O)c1ccc2c(c1)OCCO2	i	i	?	?	i	i
COc1ccc(C2C=C(C34CC5CC(CC(C5)C3)C4)NC(=S)N2)cc1 (stereo not drawn)	i	i	i	11.2µM	i	i
Cc1cc(C)cc(-n2ncc3c2CCCC3NC(=O)CCN2CCCC2=O)c1 (stereo not drawn)	i	i	i	i	i	i
Clc1ccc(-c2noc(CN3CCCC3)n2)cc1	i	i	i	i	13µM	i
